These results are taken from PubChem BioAssay (NCI).

The structures appear in SMILES notation. The panel holds about 83,000 compounds, 20% with a hit somewhere; the sample as a whole holds those more often.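 Cell lines were cultured in 96-well plates, exposed to a single compound concentration, and assessed for percent growth 48 hours later.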 Values without a mark were called inactive. The source made the active and inactive calls. Rule for the calls: active = growth percent below 10; inactive = the rest.

Some test systems named below: SK-MEL-2 melanoma; EKVX NSCLC; SN12C renal; UO-31 renal; TK-10 renal; ACHN renal; CAKI-1 renal; A498 renal; CCRF-CEM leukemia; MOLT-4 leukemia; SR leukemia; RPMI-8226 leukemia; OVCAR-8 ovarian; OVCAR-4 ovarian; SK-OV-3 ovarian; IGROV1 ovarian; OVCAR-3 ovarian; HS 578T breast; NCI/ADR-RES ovarian; OVCAR-5 ovarian.
Common to all, as to assay: NCI-60 one-dose screen, 48 h (100 = growth as untreated, 0 = no growth, -100 = all killed)
What all share (conditions): 10 µM unless noted

Consider `O=C(c1ccccc1)c1cc2ccccc2oc1=O`, for which the growth in the assay on SK-MEL-2 melanoma is 126%; in the assay with EKVX NSCLC it was 95.5%; in the assay with SN12C renal, 89.4%; in the assay with UO-31 renal, 59.3%; with TK-10 renal it was 130%; with ACHN renal it was 101%. Moreover, the growth in the assay on CAKI-1 renal was 98.7%; in the assay on A498 renal it was 117%; in the assay with CCRF-CEM leukemia it was 101%; in the assay on MOLT-4 leukemia, 105%; with SR leukemia, 107%; with RPMI-8226 leukemia it was 84.3%. Besides, the growth in the assay on OVCAR-8 ovarian was 96.9%; in the assay on OVCAR-4 ovarian it was 95.2%; in the assay on SK-OV-3 ovarian, 100%; in the assay with IGROV1 ovarian, 64.8%; in the assay with OVCAR-3 ovarian, 107%; in the assay on HS 578T breast, 90.6%. The growth in the assay on NCI/ADR-RES ovarian is 100%.
For `C/C=C/c1cc2c(c(=O)o1)C(=O)[C@@H](O)[C@H](C)O2`, the growth in the assay with SK-MEL-2 melanoma is 72.9%; in the assay with EKVX NSCLC, 95%; with SN12C renal, 97.6%; in the assay with UO-31 renal it was 0.0978% (active); with TK-10 renal, 5.77% (active); in the assay on ACHN renal, 26.3%. The growth is 43.3% in the assay on CAKI-1 renal; 125% in the assay on A498 renal; -17.5% (active) in the assay on CCRF-CEM leukemia; 43.6% in the assay on MOLT-4 leukemia; 11.9% in the assay with SR leukemia; -45.7% (active) with RPMI-8226 leukemia. The growth is 87.5% with OVCAR-5 ovarian; -12.6% (active) in the assay on OVCAR-4 ovarian; 109% in the assay on SK-OV-3 ovarian; -46.9% (active) in the assay on IGROV1 ovarian; 47.5% in the assay on OVCAR-3 ovarian; 93.4% in the assay on HS 578T breast. Moreover, the growth in the assay with NCI/ADR-RES ovarian was 86%.
For `CC(=O)N1CC(=O)NC1=S`, the growth in the assay with SK-MEL-2 melanoma is 105%; in the assay on EKVX NSCLC, 94%; in the assay on SN12C renal, 100%; in the assay with UO-31 renal it was 86.1%; with TK-10 renal it was 102%; in the assay on ACHN renal, 103%. The growth in the assay with CAKI-1 renal was 93%; with CCRF-CEM leukemia, 105%; with MOLT-4 leukemia, 104%; in the assay on SR leukemia, 91.8%; in the assay with RPMI-8226 leukemia, 101%; with OVCAR-8 ovarian, 103%. The growth in the assay on OVCAR-5 ovarian is 97.1%; in the assay on OVCAR-4 ovarian it was 96.5%; with IGROV1 ovarian it was 105%; in the assay on OVCAR-3 ovarian it was 110%; with HS 578T breast it was 102%; in the assay with NCI/ADR-RES ovarian, 104%.
On to `C[n+]1ccccc1C[n+]1ccccc1`, for which the growth in the assay with SK-MEL-2 melanoma was 94.4%; in the assay with EKVX NSCLC, 113%; in the assay with SN12C renal, 105%; in the assay with UO-31 renal it was 90.5%; in the assay on TK-10 renal it was 98.9%; in the assay with ACHN renal, 112%. In addition, the growth was 114% in the assay with CAKI-1 renal; 109% with A498 renal; 92.7% with CCRF-CEM leukemia; 88.6% in the assay on SR leukemia; 108% with RPMI-8226 leukemia; 95.9% with OVCAR-8 ovarian. Besides, the growth with OVCAR-5 ovarian is 113%; in the assay with OVCAR-4 ovarian it was 113%; in the assay on SK-OV-3 ovarian it was 109%; in the assay with IGROV1 ovarian it was 130%; in the assay with OVCAR-3 ovarian, 123%; with HS 578T breast it was 121%. Besides, in the assay on NCI/ADR-RES ovarian, the growth was 113%.
In the case of `Cc1cc2cccnc2c2ncccc12`, the growth in the assay with SK-MEL-2 melanoma was 6.1% (active); with EKVX NSCLC, 40.2%; in the assay with SN12C renal, 22.4%; in the assay on UO-31 renal, 27%; with TK-10 renal, 11.9%; in the assay on ACHN renal it was 18.2%. In addition, the growth with CAKI-1 renal was 12.6%; with A498 renal, 23.6%; with CCRF-CEM leukemia, -11.8% (active); in the assay with SR leukemia, 6.21% (active); in the assay on RPMI-8226 leukemia, 13.4%; in the assay on OVCAR-8 ovarian, 13%. The growth with OVCAR-5 ovarian is 45.6%; in the assay on OVCAR-4 ovarian, 14.4%; with SK-OV-3 ovarian, 1.57% (active); in the assay with IGROV1 ovarian, 29.1%; in the assay on OVCAR-3 ovarian it was 33.8%; in the assay on HS 578T breast it was 61.3%. The growth in the assay with NCI/ADR-RES ovarian is 11.2%.
Regarding `NC(=S)N/N=C/c1ncccc1O`, the growth with SK-MEL-2 melanoma was 103%; with EKVX NSCLC, 44.1%; in the assay with SN12C renal it was 20.5%; in the assay on UO-31 renal, 1.36% (active); in the assay with TK-10 renal it was 71.2%; with ACHN renal it was 10.7%. The growth is 15.1% with CAKI-1 renal; 1.76% (active) with CCRF-CEM leukemia; 4.88% (active) in the assay with MOLT-4 leukemia; 12.1% in the assay with SR leukemia; 11.3% with RPMI-8226 leukemia; -8.61% (active) with OVCAR-5 ovarian. The growth is 35.2% with OVCAR-4 ovarian, 47.3% in the assay on SK-OV-3 ovarian, -11.2% (active) in the assay with IGROV1 ovarian and 27.7% in the assay on OVCAR-3 ovarian.
Regarding `CCN1/C(=C/C(C)=C/c2sc3ccc4ccccc4c3[n+]2CC)Sc2ccc3ccccc3c21`, the growth with SK-MEL-2 melanoma was -93.5% (active); with EKVX NSCLC it was -90.8% (active); with SN12C renal it was -84.9% (active); with UO-31 renal it was -89.8% (active); in the assay on TK-10 renal, -97.3% (active); in the assay with ACHN renal, -97.2% (active). The growth with CAKI-1 renal is -97.9% (active); in the assay with A498 renal it was -98.3% (active); in the assay with MOLT-4 leukemia it was -43.6% (active); in the assay on RPMI-8226 leukemia it was -58.1% (active); in the assay with OVCAR-8 ovarian, -68.7% (active); in the assay with OVCAR-5 ovarian, -91.7% (active). In addition, the growth in the assay on OVCAR-4 ovarian was -76.9% (active); in the assay on SK-OV-3 ovarian, -99% (active); in the assay on IGROV1 ovarian it was -88.4% (active); in the assay on OVCAR-3 ovarian it was -94.5% (active); in the assay on HS 578T breast, -66.8% (active); with NCI/ADR-RES ovarian, -19.3% (active).
As to `NNc1cccc([N+](=O)[O-])c1`, the growth is 98% with SK-MEL-2 melanoma; 79.9% with EKVX NSCLC; 102% with SN12C renal; 83.1% in the assay with UO-31 renal; 98% in the assay with TK-10 renal; 88.7% in the assay with ACHN renal. In addition, the growth with CAKI-1 renal is 56%; in the assay with A498 renal, 83%; in the assay with MOLT-4 leukemia, 25.3%; in the assay with SR leukemia, 35%; with RPMI-8226 leukemia it was 90.9%; in the assay with OVCAR-8 ovarian it was 78%. Also, the growth with OVCAR-5 ovarian is 94.8%; in the assay on OVCAR-4 ovarian, 107%; in the assay on IGROV1 ovarian it was 83%; in the assay with OVCAR-3 ovarian, 100%; in the assay with HS 578T breast, 106%; with NCI/ADR-RES ovarian, 76.3%.
